According to PubChem BioAssay (NCI):
Where “and” joins values, the source holds several entries; their conditions need not be identical. Identical values can stand only once. Compounds without any hit were thinned out: in the full panel of roughly 83,000, 20% have a hit.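 Percent growth is the endpoint: 0 to 100 indicates growth inhibition (40 means 60% inhibition), 0 means no net growth, and negative values indicate cell death.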 Calls of active or inactive are those of the source. The calls were made as follows: active = growth percent below 10; inactive = the rest.

What follows are compounds tested on TK-10 renal (assay: NCI-60 one-dose screen, 48 h (100 = growth as untreated, 0 = no growth, -100 = all killed)). Conditions: 10 µM unless noted.

| Compound | growth |
| --- | --- |
| O=Cc1ccc(-c2ccc(-c3ccc(CO)s3)o2)s1 | -35% [100 µM] (active) and -93.3% [100 µM] (active) |
| CC1=CC[C@@H]2[C@@H](CC[C@@]2(C)O)C(C)(C)[C@H]1CC[C@@H]1[C@@]2(C)CCC(=O)C(C)(C)O[C@@H]2CC[C@]1(C)O | 10.2% [100 µM] (inactive) and -99.3% [100 µM] (active) |
| O=C(CCc1ccccc1)ON1C(=S)NC(c2ccccc2)(c2ccccc2)C1=S | -6.92% [100 µM] (active) and -21.7% [100 µM] (active) |
| CCOC(=O)C1C(C(C)C)C2(C#N)C(=N)OC1(C)C2(C#N)C#N (configuration not stated) | 5.66% [100 µM] (active) and -73.8% [100 µM] (active) |
| O=C(/C=C/c1ccccc1)CCC1C(=O)c2ccccc2C1=O | 105% [100 µM] (inactive) and 77.6% [100 µM] (inactive) |
| C=C1C(=O)OC2CC3(C)CCCC(C)C3=CC12 (configuration not stated) | -100% [100 µM] (active) and -97% [100 µM] (active) |
| Fc1cccc(F)c1C1SCc2nc3cc4ccccc4cc3n21 (configuration not stated) | 27% [100 µM] (inactive) and 34.3% [100 µM] (inactive) |
| O=C(O)CCCOc1cc(-c2ccccc2F)nc2cc3c(cc12)OCO3 | 53.8% [100 µM] (inactive) and 2.37% [100 µM] (active) |
| C=c1c2ccccc2oc2nc3[nH]c(N)c(C#N)c(N)c3c(=N)c12 | 43.9% [100 µM] (inactive) and -12.1% [100 µM] (active) |
| Cc1ccc(/C=N/Nc2cc(C)c3cccc(C)c3n2)s1 | -67.1% [100 µM] (active) and -100% [100 µM] (active) |
| C=CCO/N=C/c1cc(NC(=S)c2ccoc2C)ccc1Cl | -93.7% [100 µM] (active) and -93.1% [100 µM] (active) |
| C=C1C(=O)OC2CC1C(OC(=O)/C=C/c1ccccc1)C/C(C)=C/CC/C(C)=C/CCC2(C)O (configuration not stated) | -99.2% [100 µM] (active) and -83.5% [100 µM] (active) |
| CC1(C)CCC2(C(=O)O)C(O)CC3(C)C(=CCC4C5(C)CCC(OC6OCC(O)C(O)C6OC6OCC(O)C(O)C6OC6OCC(O)C(OC7OC(CO)C(O)C(O)C7O)C6O)C(C)(C)C5CCC43C)C2C1 (configuration not stated) | 116% [100 µM] (inactive) and 15.1% [100 µM] (inactive) |
| On1c(-c2ccccc2)nc2ccccc2c1=S | 1.71% [100 µM] (active) and -38.8% [100 µM] (active) |
| CC1=C(Cl)C[C@@H](/C(C)=C\Cl)O[C@@]1(O)C(Br)Br | 101% [100 µM] (inactive) and -87.5% [100 µM] (active) |
| CC(C)(C)N/N=C(/Cc1nc2c3c(ccc2[nH]c1=O)C(=O)c1ccccc1C3=O)C(=O)NC1=C(Cl)C(=O)c2ccccc2C1=O | 59.3% [100 µM] (inactive) and -41.1% [100 µM] (active) |
| COc1ccc2nc3c4c(nccc4c2c1)-c1ncccc1C3=O | -90.7% [50 µM] (active) and -100% [50 µM] (active) |
| C=C1C(=O)C2=CC1CCC(=O)C1(C)CCC(OC(C)=O)C(C)(C)C1CC2O (configuration not stated) | -96% [100 µM] (active) and -89.5% [100 µM] (active) |
| CC1OC(OC2C(OC3CCC4(C)C(CCC5(C)C4CC=C4C6CC(C)(C)CCC6(C(=O)O)CCC45C)C3(C)CO)OCC(O)C2O)C(O)C(O)C1O (configuration not stated) | -92.1% [100 µM] (active) and -100% [100 µM] (active) |

| Compound | growth |
| --- | --- |
| COc1c(/C=C/C=O)cc2c(c1OC)OCO2 | -2.29% [100 µM] (active) and -52.3% [100 µM] (active) |
| C=C(C)C1CC2(C)C(C)CC(O)CC2C(OC(=O)C=C(C)C)C1O (configuration not stated) | 17.2% [100 µM] (inactive) and 48.8% [100 µM] (inactive) |
| C[C@@H]1CCC([C@@H](C)[C@H]2CC[C@H]3[C@@H]4CC[C@H]5C[C@@H](O)CC[C@]5(C)[C@H]4CC[C@]23C)=NC1 | 27.5% [100 µM] (inactive) and -69% [100 µM] (active) |
| COc1ccc2c(c1)C(OC)C1c3c(cc4c(c3-2)OCO4)CCN1C (configuration not stated) | -18.2% [100 µM] (active) and -91.5% [100 µM] (active) |
| COc1ccc(OC)c(Cc2cnc3nc(N)nc(N)c3c2C)c1 | 27.5% [100 µM] (inactive) and -100% [100 µM] (active) |
| N=C1C(=N)c2ccccc2-c2ccccc21 | 51.2% [100 µM] (inactive) and 3.24% [100 µM] (active) |
| CC1(C)CCC[C@]2(C)[C@@H](C=O)C(C=O)=CC[C@@H]12 | -6.19% [100 µM] (active) and -33.3% [100 µM] (active) |
| COc1ccc2c(c1)C(N)=C(c1ccccc1)C2=O | 99.7% [100 µM] (inactive) and 3.68% [100 µM] (active) |
| Cc1ccc(NC(=S)C#N)cc1Cl | 7.58% [100 µM] (active) and -53.9% [100 µM] (active) |
| Cc1cc(O)c2c(c1)C(=O)C(c1c(C)cc3c(c1O)C(=O)C1OC1C3=O)=CC2=O (configuration not stated) | -99.7% [100 µM] (active) and -86.5% [100 µM] (active) |
| C=C(CO)C(=O)OC1CC(=C)C2CC(O)C(C)C2C2OC(=O)C(=C)C12 (configuration not stated) | 103% [100 µM] (inactive) and -92% [100 µM] (active) |
| Cc1c2c(c(C)c3c[n+](C)ccc13)Oc1ccccc1O2 | -2.16% [100 µM] (active) and -100% [100 µM] (active) |
| CCOC(=O)COc1cc(-c2ccccc2F)nc2cc3c(cc12)OCO3 | 126% [100 µM] (inactive) and 78.4% [100 µM] (inactive) |
| CC1(C=O)CCC23COC4(CCC5C6(C)CCC(OC7OCC(OC8OC(CO)C(O)C(OC9OC(CO)C(O)C(O)C9O)C8OC8OCC(O)C(O)C8O)C(O)C7OC7OC(CO)C(O)C(O)C7O)C(C)(C)C6CCC5(C)C4(C)CC2O)C3C1 (configuration not stated) | -87.3% [100 µM] (active) and -69.8% [100 µM] (active) |
| CC1=C(C2=C(C)C(=O)C(=O)c3cc(C)ccc32)c2ccc(C)cc2C(=O)C1=O | -100% [100 µM] (active) |
| COC(=O)[C@]1(C)CCC[C@@]2(C)[C@@H]3C[C@@H]4[C@H]5C[C@@]3(CC[C@@H]21)C[C@@]45C | -88.2% [100 µM] (active) and -65.7% [100 µM] (active) |
| CN1CCc2cc3c(c4c2C1C(O)c1ccccc1-4)OCO3 (configuration not stated) | 9.4% [100 µM] (active) and -86.5% [100 µM] (active) |
| COc1ccc(Nc2nc3ccc(C(F)(F)F)cc3nc2C(=O)O)cc1 | -10.5% [100 µM] (active) and -93.8% [100 µM] (active) |
